# From PubChem BioAssay AID504467 (National Center for Advancing Translational Sciences (NCATS), 2011)
# Out of some 330,000 compounds screened, about 7,700 (2.3%) were called active. Roughly 26% stayed inconclusive and do not appear here. The call rests on the fitted dose curve; in most records, active means well fitted inhibition curve with a large enough effect; inconclusive means small, poorly fitted or top-dose-only effect, or effect the other way; inactive means flat fitted curve, though single readings scatter. Shown is part of a subset that was picked to be rich in actives. A call without a number means that no potency is given here.
# Assay: qHTS screen for small molecules that inhibit ELG1-dependent DNA repair in human embryonic kidney (HEK293T) cells expressing luciferase-tagged ELG1; further: nearly all actives have a fitted effect of over 55% in size
# Settings: HEK293T ELG1-luciferase reporter, luminescence, 16 h, DNA damage induced by 5-fluorouridine; series mostly up to 46.1 µM
# Summary of the method: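 DMSO vehicle served as the neutral condition. Each well held 2,000 cells given 5-fluorouridine plus compound; after 16 hr at 37 °C/5% CO2, ONE-Glo was added and luciferase measured 30 min later.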
# Potency means the concentration at half of the fitted maximal effect.
row,SMILES,Potency
1,CCOCCn1[nH]c2ccccc2c1=O,inactive
2,COc1ccc(-c2c(-c3cc(OC)cc(OC)c3)n(C)c3ccc(-c4ccn[nH]4)cc23)cc1,6.51 µM (active)
3,Cc1cccc(-c2nc3ccccc3c(=O)n2NC(=O)Cc2ccc(Cl)cc2)c1,inactive
4,COc1ccc(C(=O)OCC(=O)c2ccc(C)c(S(=O)(=O)N3CCOCC3)c2)cc1OC,10.3 µM (active)
5,CN1CCN(S(=O)(=O)c2ccc(Nc3ccc(F)cc3)nc2)CC1,inactive
6,CCCCN(CCCC)CCCNC(=O)CN1C(=O)COc2ccc(S(=O)(=O)N3CCC(C)CC3)cc21,inactive
7,CN(C)CCCN(C(=O)COc1ccccc1)c1nc2c(Cl)cccc2s1,inactive
8,COc1ccc(OC)c(C(=O)CSc2nnc(-c3cccs3)o2)c1,inactive
9,O=C(C(NS(=O)(=O)c1cccc2nsnc12)c1ccccc1)N1CCN(c2ccccc2)CC1 (configuration not stated),16.4 µM (active)
10,CCNC(=S)N(CCc1c(C)[nH]c2ccc(C)cc12)Cc1ccco1,inactive
11,O=C1[C@H]2[C@@H](c3ccc(Cl)cc3)N3C(=O)N(c4cccc(F)c4)C(=O)[C@@]3(Cc3ccccc3)[C@H]2C(=O)N1C1CCCCC1,inactive
12,C[C@H]1CN([C@@H](C)CO)C(=O)Cc2cc(NC(=O)Cc3ccccc3)ccc2O[C@H]1CN(C)S(=O)(=O)c1cccs1,inactive
13,COC(=O)c1cc(NC(=O)c2ccco2)ccc1N1CCOCC1,inactive
14,CC[C@]12c3[nH]c4cc(CCC(=O)N(C)C)ccc4c3CCN1C(=O)[C@@H](CC(=O)NCCCn1ccnc1)C[C@@H]2C(=O)N1CCN(C(=O)C2CC2)CC1,inactive
15,O=C(Nc1ccc(S(=O)(=O)Nc2ncccn2)cc1)C12CC3CC(CC(C3)C1)C2,inactive
16,COc1ccc(C(=O)NC2CC2)cc1OC1CCN(C/C=C/c2ccccc2)CC1,inactive
17,N#Cc1c(NC(=O)CSc2nc3ccccc3c(=O)n2Cc2ccco2)sc2c1CCCC2,inactive
18,Cc1cccc(NC(=O)c2cccc(S(=O)(=O)N3CCCC3)c2)n1,inactive
19,Nc1c(Cl)cc(-c2csc(N3CCCC3c3nc4cc(Cl)c(Cl)cc4n3CCOCCO)n2)cc1Cl (configuration not stated),inactive
20,CC1=C[C@H]2Cc3cc(C)cc(C)c3S(=O)(=O)[C@@H]2C=C1,16.4 µM (active)
21,CCCOP(=O)(c1ccc(N(C)C)cc1)C(O)c1cc(OC)c(OC)c(OC)c1 (configuration not stated),inactive
22,CC(C)(C)OC(=O)C[C@H]1C/C=C\C[C@@H](CC(=O)N[C@H](CO)Cc2ccccc2)C(=O)NC[C@@H](c2ccccc2)OC1=O,inactive
23,Cc1ccc(-c2cc(C(=O)NC3CCN(Cc4ccccc4)CC3)c3ccccc3n2)cc1,inactive

row,SMILES,Potency
1,Cc1ncn(C23CC4CC(CC(O)(C4)C2)C3)n1,inactive
2,Cc1cc(Nc2ccc(Cl)cc2)nc(N2CCOCC2)n1,inactive
3,Cn1cccc1C(=O)OCC(=O)NCCc1ccccc1,inactive
4,CN(C)c1ccc(Nc2c3c4c(cccc4n(C)c2=O)C(=O)c2ccccc2-3)cc1,7.31 µM (active)
5,CN(C)c1ccnc2sc3c(=O)n(Cc4ccccc4)cnc3c12,4.61 µM (active)
6,O=C(CN1C(=O)CCC1=O)Nc1ccc(S(=O)(=O)N2CCOCC2)cc1,inactive
7,CCCN(CCC)CCCNC(=O)CNC(=O)c1nn(-c2ccc(OC)cc2)c(=O)c2ccccc12,inactive
8,CN(C)c1ccc(C2N(C)C(=O)c3ccccc3N2C)cc1 (configuration not stated),inactive
9,CCOc1cccc(/C=N/NC(=S)NCCN2CCOCC2)c1O,13 µM (active)
10,Clc1ccc2nc(-c3ccccc3)nc(C(Cl)Cl)c2c1,2.31 µM (active)
11,CC(C)n1ncc2c(C(=O)NCc3ccccc3CN(C)C)cc(C3CC3)nc21,inactive
12,Cc1ccc(C(=O)C[n+]2cc(-c3ccccc3)n3c2CCCCC3)cc1,inactive
13,COc1ccc(C(=O)Nc2nc(-c3ccc(S(=O)(=O)N4CCOCC4)cc3)cs2)cc1,11.6 µM (active)
14,COc1ccc(Nc2cc(=O)oc3ccccc23)cc1,4.61 µM (active)
15,CN(CCNC(=O)c1cc2c(-c3ccccc3F)nn(C)c2s1)C1CCCCC1,inactive
16,O=C(Nc1nc(-c2ccc3c(c2)OCO3)cs1)c1ccncc1,7.08 µM (active)
17,COc1ccc(S(=O)(=O)N2CCCCC2)cc1NC(=O)c1cc([N+](=O)[O-])ccc1N1CCOCC1,inactive
18,CC(Sc1ccccc1F)C(=O)Nc1cccc(S(=O)(=O)N2CCOCC2)c1 (configuration not stated),inactive
19,Cc1ccccc1C(=O)N1CCC(C(=O)Nc2ccc(S(=O)(=O)N(C)C(C)C)cc2)CC1,16.4 µM (active)
20,Cc1ccc(F)cc1NC(=O)CSCc1c(C)noc1C,inactive
21,CCN(CC(=O)Nc1ccccc1C(=O)NC1CC1)Cc1cccs1,inactive
22,COc1ccc(C(=O)CSc2nnc(-c3ccco3)o2)cc1,inactive
23,Cc1ccc(C(=O)NCCNC(=O)c2cnccn2)cc1,inactive

row,SMILES,Potency
1,O=C(COc1ccc(S(=O)(=O)Nc2cccc(C(F)(F)F)c2)cc1)N1CCOCC1,inactive
2,Cc1ccc(C2=NN(C(=O)COc3ncnc4ccccc34)C(c3ccco3)C2)cc1 (configuration not stated),inactive
3,O=C(CCC(=O)c1cccs1)NCc1ccccc1,inactive
4,COc1ccc2c(c1OC)C(=O)OC2Nc1nc(-c2ccccc2)cs1 (configuration not stated),9.2 µM (active)
5,CCCOc1ccc(C2=CSC3=NCCN23)cc1Cl,inactive
6,COc1cccc(-n2c(SCC(=O)NC3CCS(=O)(=O)C3)nc3ccccc3c2=O)c1 (configuration not stated),inactive
7,Cc1onc(-c2ccccc2)c1C(=O)N=C(N)c1ccc(Cl)cc1,inactive
8,Cn1cncc1C#Cc1c(-c2ccsc2)sc2ccccc12,inactive
9,COc1cccc(CNC(=O)C2CCCN(S(=O)(=O)N3CC(C)CC(C)C3)C2)c1 (configuration not stated),inactive
10,COc1cc(OC)c(N2CC(C(=O)Nc3cc(Cl)ccc3N3CCOCC3)CC2=O)cc1Cl (configuration not stated),inactive
11,Cc1cccc2nc(CSc3nc4[nH]ncc4c(=O)n3-c3cccc(Cl)c3)cc(=O)n12,20.6 µM (active)
12,COc1ccc(S(=O)(=O)/N=C2\C=C(NS(=O)(=O)c3ccccc3)C(=O)c3ccccc32)cc1,23.1 µM (active)
13,Cc1cccc(N(Cc2ccccc2)C(=O)c2ccccc2F)c1,inactive
14,CN(CC(=O)Nc1ccc(F)cc1)CC(=O)N1CCCCC1,inactive
15,COc1ccccc1NS(=O)(=O)c1ccc(C)c(C(=O)NNC(=O)c2csc(N3CCOCC3)n2)c1,inactive
16,COc1cc(-c2n[nH]c(=S)n2Cc2ccccc2)cc(OC)c1OC,inactive
17,Cc1cccc(OCC(O)Cn2c(N3CCCCC3)nc3c2c(=O)[nH]c(=O)n3C)c1 (configuration not stated),inactive
18,COc1ccc(S(=O)(=O)N2CN(CCc3ccc(OC)c(OC)c3)c3nc4ccccc4nc32)cc1,inactive
19,COc1ccccc1C(=O)NCC(=O)OCC(=O)Nc1nnc(-c2ccccc2)o1,inactive
20,CC1CCCCC12NC(=O)N(CC(=O)OCc1c(F)cccc1Cl)C2=O (configuration not stated),inactive
21,Cc1noc(/C=C/c2ccco2)c1S(=O)(=O)N1CCC(C(=O)Nc2ccc(Cl)cn2)CC1,5.8 µM (active)
22,O=C(Nc1ccc(N2CCN(C(=O)c3cccs3)CC2)cc1)c1cccnc1Cl,inactive
23,O=C(c1cc2ccccc2o1)N1CCN(Cc2ccccc2)CC1,inactive

row,SMILES,Potency
1,O=c1c2c(ncn1Cc1ccccc1)nc1n2CCC1,inactive
2,CN1/C(=C\C(=O)c2oc3ccccc3c2N)C(C)(C)c2ccccc21,13 µM (active)
3,O=C1C=C(c2ccnc3cc(Cl)ccc23)C[C@@H](c2ccc3c(c2)OCO3)C1,inactive
4,CC(=O)Nc1ccc(Nc2c3ccccc3nc3ccccc23)cc1,inactive
5,NC(=O)c1cc(S(=O)(=O)NCCCc2ccco2)cs1,inactive
6,CCOC(=O)CC1(NC(=O)c2cc(COc3cncc(Cl)c3)on2)CCCCC1,inactive
7,CCn1ccnc1CN(C)C(=O)c1cc(COc2ccc(-n3cncn3)cc2)on1,inactive
8,O=C(Nc1nnc(-c2ccco2)o1)c1ccc(S(=O)(=O)N2CCOCC2)cc1,inactive
9,CCN(C(=O)CSc1nnnn1-c1ccc(OC)cc1)C1CCS(=O)(=O)C1 (configuration not stated),inactive
10,COc1ccc(C(CNC(=O)c2ccc(S(=O)(=O)Nc3ccccc3C)cc2)N2CCOCC2)cc1 (configuration not stated),inactive
11,Cc1cccc(N2CCN(C(C)C(=O)N3CCc4ccccc43)CC2)c1C (configuration not stated),inactive
12,COc1ccc2oc(=O)cc(-c3cc4ccccc4o3)c2c1,inactive
13,CCOC(=O)c1c(-c2ccc(-c3ccccc3)cc2)csc1NC(=O)CCC(=O)O,inactive
14,CCCSc1nc2c(c(=O)[nH]c(=O)n2C)n1CCc1ccccc1,inactive
15,COc1ccc(OC)c(/C(C)=N\NC(=O)c2cc3cc(Cl)ccc3n2C)c1,16.4 µM (active)
16,Cc1ccc(OCC(=O)Nc2ccccc2C(=O)NC2CC2)cc1,inactive
17,CCN(C[C@H]1N[C@@](Cc2ccccc2)(C(=O)OC)[C@H]2C(=O)N(Cc3ccccc3)C(=O)[C@@H]12)C(=O)c1ccc(C)cc1,inactive
18,COc1cc(C(=O)N(Cc2ccc(N(C)C)cc2)C2CCS(=O)(=O)C2)cc(OC)c1OC (configuration not stated),inactive
19,COc1ccc(NC(=S)NC2CCS(=O)(=O)C2)cc1 (configuration not stated),inactive
20,CCOC(=O)C1CCCN(C(=O)CSc2nnc3nc(C)cc(C)n23)C1 (configuration not stated),inactive
21,Cc1cc(C)n(-c2nc(C(F)(F)F)nc3ccccc23)n1,inactive
22,CN(C)C(CNC(=O)Cc1ccc([N+](=O)[O-])cc1)c1ccccc1 (configuration not stated),inactive
23,COC(=O)c1cc(S(=O)(=O)N2CCN(c3cc(C)ccc3C)CC2)c[nH]1,inactive
